Results taken from PubChem BioAssay (NCI).
Compounds without any hit were thinned out: in the full panel of roughly 83,000, 20% have a hit.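 Negative percent growth values reflect cell death: -40 means 40% of the cells present at the start died, and -100 means all died.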 Values without a mark were called inactive. Activity calls are given as the source filed them. The calls were made as follows: active = growth percent below 10; inactive = the rest.

Test system: OVCAR-8 ovarian
Experiment: NCI-60 one-dose screen, 48 h (100 = growth as untreated, 0 = no growth, -100 = all killed)
Settings: 10 µM unless noted

| SMILES | growth |
| --- | --- |
| Cc1nc2sccn2c1-c1cn2ccsc2n1 | 96% |
| C=CCn1c(-c2ccc(-c3nc4ccc(C)cc4[nH]3)cc2)n[nH]c1=S | 94.4% |
| COc1cc(CC(=O)n2ncc3ccc(N)cc32)cc(OC)c1OC | 104% |
| COC(=O)C(CC=O)C(=O)C(=O)Nc1cccc(C(F)(F)F)c1 (centres undefined) | 90.5% |
| CCNc1nc2ccc(Nc3ccnc4cc(Cl)ccc34)cc2[nH]1 | 75.8% |
| Cc1cc2c(c(C)c1Cl)C(=O)/C(=C/c1ccc(O)c(O)c1)O2 | 99.8% |
| O=C1/C=C/[C@@H](O)[C@@H]2C[C@@H](O)C[C@H]2/C=C/CCC[C@H](CCc2cccc3ccccc23)O1 | 17.7% |
| COc1cc2c(cc1OC)C(=O)/C(=C/c1cc(C)c(O)c(C)c1)S2 | 37% |
| Cc1ccc(-n2c3c(c(-c4ccccc4)c2-c2ccccc2)C2=NCCN2C=N3)cc1 | 75.2% |
| NS(=O)(=O)c1ccc(CCn2c(SCC(=O)c3ccc(Cl)cc3)nc3ccccc3c2=O)cc1 | 107% |
| COc1cc(NC(=O)CSc2nc3ccc(C)cc3c(=O)n2Cc2ccccc2)cc(OC)c1OC | 41.3% |
| CN1[C@@H]2CC[C@H]1/C(=C\c1ccccc1)C(=O)/C2=C/c1ccccc1 | -9.6% (active) |
| CSc1nc2sc3cccc(Cl)c3n2c(=N)c1C#N | 99.3% |
| Cc1c2cc[nH]c(=O)c2c(C)c2c1[nH]c1cc(OCCN3CCN(C)CC3)ccc12 | 5.54% (active) |
